{
  "source": "PubChem BioAssay",
  "note": "The source made the active and inactive calls. No rule for the calls is given here.",
  "data": [
    {"tested_on": "Aerobactin synthetase IucA (Klebsiella pneumoniae hvKP1)", "experiment": "Biochemical IucA enzyme inhibition primary screen of the Spectrum library (AID 1346200);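 also: 100% = wells without compound and 0% = wells lacking enzyme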", "conditions": "malachite green pyrophosphate, A620, at 8 µM, stronger effect = lower value", "values": [
      {"smiles": "Nc1ccccc1C(=O)CC(N)C(=O)O", "note": "(stereo not given)", "activity remaining": "118% (inactive)"},
      {"smiles": "N[C@H](Cc1ccccc1)C(=O)O", "activity remaining": "122% (inactive)"},
      {"smiles": "CO[C@@]1(NC(=O)Cc2cccs2)C(=O)N2C(C(=O)O)=C(COC(N)=O)CS[C@@H]21", "activity remaining": "108% (inactive)"},
      {"smiles": "OCC(O)C(O)C(O)C(O)C(O)CO", "note": "(stereo not given)", "activity remaining": "93% (inactive)"},
      {"smiles": "CCOC(=O)[C@H](CCc1ccccc1)N[C@H]1CCc2ccccc2N(CC(=O)O)C1=O", "activity remaining": "123% (inactive)"}
    ]}
  ]
}
